# Out of some 1,200 compounds screened, about 600 (50%) were called active. So high a share suggests a set chosen from earlier hits. The list shows a part of the results. Measured potencies and affinities stand elsewhere. Unmarked numbers belong to inactive results. No stated cut-off is given here; in the data, active means inhibition above about 42%; inactive means the rest.
# Target: SUMO-conjugating enzyme UBC9 (Homo sapiens) (UniProt P63279)
# Assay: SUMOylation inhibitor hit validation, confirmation, SUMOylation inhibitor project, biochemical, AlphaScreen (AID 2018)
# Details: AlphaScreen in vitro SUMOylation assay; at 35 µM; hits give high values
# Chain of SUMO-conjugating enzyme UBC9 (Homo sapiens) (P63279 whole entry, looked up): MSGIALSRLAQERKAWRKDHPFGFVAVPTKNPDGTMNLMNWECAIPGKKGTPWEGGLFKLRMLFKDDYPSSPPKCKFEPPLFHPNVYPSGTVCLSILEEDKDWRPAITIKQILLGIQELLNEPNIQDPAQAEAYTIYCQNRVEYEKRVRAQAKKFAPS
row,SMILES,inhibition
1,CCOc1ccc2c(c1)C(NC(C)=O)C(=O)N2CCN1CCOCC1 (stereo not drawn),95.9% (active)
2,O=[N+]([O-])c1cc(Cl)cc(/C=N/NC(=S)Nc2ccc(S(=O)(=O)N3CCOCC3)cc2)c1O,102% (active)
3,O=C(O)CCCN1C(=O)/C(=C/c2cn(-c3ccccc3)nc2-c2cccs2)SC1=S,76% (active)
4,Cc1ccc(/C=C(\C#N)C(=O)Nc2cccc3ncccc23)o1,23.5%
5,COCCCn1c(C(=O)N2CC(C)OC(C)C2)cc2c(=O)n3ccccc3nc21 (stereo not drawn),-18.6%
6,CC(C)C(=O)Nc1cccc(C(=O)NCc2ccc3c(c2)OCO3)c1,13.6%
7,O=[N+]([O-])c1ccc(C=Nc2cccc3ccccc23)s1,82.6% (active)
8,CN1C(=O)N(C)c2ccc(C=O)c3cccc1c23,22.2%
9,O=C(Cc1cccc2ccccc12)NN1C(=O)/C(=C\c2cccnc2)SC1=S,29.3%
10,NC(=O)c1sc2nc(-c3ccco3)ccc2c1N,20%
11,Nc1c(Cl)cc(NC(=O)c2ccccc2C(=O)O)cc1Br,8%
12,Clc1ccc(-c2nnc3c4ccccc4nc(N4CCOCC4)n23)cc1Cl,4%
13,C=CCn1c(N)c(C(=O)OC(C)(C)C)c2nc3ccccc3nc21,5.9%
14,O=C1C2C3C=CC(C4CC34)C2C(=O)N1CCc1ccccc1 (stereo not drawn),-31.9%
15,CCc1cc2c(=O)nc3n(c2s1)Cc1ccccc1/C3=C(/O)c1cccc([N+](=O)[O-])c1,16.9%
16,Cc1oc2c(c1C(=O)O)C(=O)c1ccccc1C2=O,86.7% (active)
17,Cc1c(C(=O)c2ccc(F)cc2F)c2ccccn2c1CCC#N,15.4%
18,O=C1CC(c2ccco2)CC(O)=C1C=NCC1NCCc2ccccc21 (stereo not drawn),18.6%
19,Cc1ccc(NC(=O)CSc2nnc(-c3ccco3)c(-c3ccco3)n2)cc1,97.9% (active)
20,N#CC(c1nc2ccccc2nc1N1CCCC1)S(=O)(=O)c1ccccc1 (stereo not drawn),66.7% (active)
21,Nc1ccccc1NC1=CC(=O)CC(c2ccco2)C1 (stereo not drawn),18.4%
22,CCOc1cc(/C=C2\C(=O)N(c3ccc(C(N)=O)cc3)N=C2C)ccc1OC(=O)c1cccs1,81.1% (active)
23,Cc1ccc(-c2[nH]c(-c3ccc(C(=O)O)cc3)nc2-c2ccccc2)cc1,49.3% (active)
24,Cc1cc(N2C(=O)c3ccc(C(=O)Nc4ccc(O)cc4C(=O)O)cc3C2=O)no1,39.8%
25,CN(C)C=Nc1ccc2nn(-c3ccccc3)nc2c1,-10.8%
26,Cc1cccc(S(=O)(=O)C(C#N)c2nc3ccccc3nc2N2CCCC2)c1 (stereo not drawn),28.3%

row,SMILES,inhibition
1,S=c1[nH]nc(-c2ccco2)n1/N=C/C=C/c1ccco1,25.8%
2,c1cc(Nc2ncnc3sc4c(c23)CCC4)ccn1,12.9%
3,Nc1c(C(=O)Nc2ccc(F)cc2)sc2nc(-c3ccco3)ccc12,35.1%
4,Cc1cc(C)cc(NC(=S)Nc2cccc3cnccc23)c1,31.7%
5,COc1ccc(CNC(=O)c2c(N)n(CCCN3CCOCC3)c3nc4ccccc4nc23)cc1,3.3%
6,Cc1c2c(=O)n(-c3nc4ccccc4s3)nc-2cc(O)n1Cc1ccccc1,20.5%
7,COC(=O)Cn1c2ccc(C)cc2c2nc(C)sc21,30.1%
8,Oc1ccc(/C=N/Nc2cc(N3CCCC3)nc(N3CCCC3)n2)cc1,82.3% (active)
9,COC(=O)c1scc(C)c1NC(=O)C(Cl)c1ccccc1 (stereo not drawn),-8.2%
10,Cc1[nH][nH]c(=O)c1C(c1c(C)[nH][nH]c1=O)c1cn(Cc2ccc(F)cc2)c2ccccc12,50.9% (active)
11,O=c1cc2c(=O)oc3cc(O)c(O)oc3c2c(O)c1O,89.8% (active)
12,CC(C)NC(=S)Nc1cccc2cnccc12,-0.7%
13,O=C(Nc1ccccc1)c1ccccc1CCc1ccccc1,-9.6%
14,COc1ccc2oc(=O)c(C(=O)NCC3CCCO3)cc2c1 (stereo not drawn),-13.9%
15,Cc1ccccc1-c1nc2cc(N)ccc2o1,21.4%
16,Cn1c(NNC(=O)c2c(F)cccc2F)cc(=O)n(C)c1=O,42.1% (active)
17,O=C(N/N=C/c1ccc(N2CCOCC2)cc1)c1ccccc1NS(=O)(=O)c1cccs1,17.4%
18,Cc1ccc(F)c(NC(=S)Nc2cccc3ccccc23)c1,10.1%
19,Cc1nn2c3c(cnc2c1-c1ccc(Cl)cc1)C(=O)CC(c1ccco1)C3 (stereo not drawn),9.7%
20,COCCN(CCOC)S(=O)(=O)c1ccc(C(=O)Nc2nc3c(s2)CCc2ccccc2-3)cc1,30.1%
21,Cc1ccc(NC(=S)Nc2ccc3cn[nH]c3c2)cc1,30.2%
22,Cc1cccn2c(=O)c3cc(C(=O)NC4CCCCCC4)sc3nc12,33.8%
23,CCOc1cc(/C=C2/C(=O)N(c3ccccc3)N=C2C)ccc1OC(=O)c1ccco1,73.7% (active)
24,COc1cccc(CNc2cccc3cccnc23)c1O,43.5% (active)
25,CCOC(=O)N1CCN(C(=O)c2cccn3c(=O)c4cc(Cl)ccc4nc23)CC1,11%
26,Cc1nn2cc(-c3ccccc3)nc2[nH]c1=O,9.6%

row,SMILES,inhibition
1,CCCCCC(=O)Nc1ccc(-c2cn3cccnc3n2)cc1,10.6%
2,Nc1ccc(N2CCCCC2)c2nonc12,78.2% (active)
3,O=C1/C(=C/c2ccco2)Oc2c1ccc(O)c2CN1CCCCC1,9.4%
4,O=C(Nc1ccc2nc(-c3ccco3)c(-c3ccco3)nc2c1)N1CCN(c2ccccn2)CC1,76.6% (active)
5,O=C(NC1(O)C(=O)c2ccccc2C1=O)c1ccccc1,101% (active)
6,CN(C)/C=C1/Oc2c(ccc3ccccc23)C1=O,-1.2%
7,OC(COc1ccccc1)CSc1ncn[nH]1 (stereo not drawn),2.4%
8,S=c1[nH]nc(-c2cc(-c3ccccc3)n[nH]2)n1/N=C/c1ccc(Cl)c(Cl)c1,12.5%
9,CCCCN(C)S(=O)(=O)c1cc(Br)cc2c1N(C(=O)C1CC1)CC2,-3.7%
10,Cc1[nH][nH]c(=O)c1C(c1ccc(-c2cccc(Cl)c2)o1)c1c(C)[nH][nH]c1=O,101% (active)
11,O=S(=O)(Nc1ccc2c(c1)nc1n2CCN(Cc2ccccc2)C1)c1ccccc1,-3.3%
12,NC(N)=NS(=O)(=O)c1ccc(NC(=S)NC(=O)/C=C/c2ccco2)cc1,34.2%
13,Cc1ccc(N/N=C2\CC(=O)c3ccccc32)cc1Cl,78.3% (active)
14,Cc1c(O)ccc2c(CC(=O)N[C@@H](Cc3ccc(O)cc3)C(=O)O)cc(=O)oc12,16.9%
15,Cc1nc2ccc(NC(=O)NCc3ccco3)cc2s1,-8.1%
16,N#Cc1ccsc1NC(=O)CN1CCN(c2ccc(O)cc2)CC1,5.7%
17,Cc1[nH][nH]c(=O)c1C(c1ccc(-c2ccc(Cl)c(Cl)c2)o1)c1c(C)[nH][nH]c1=O,45.9% (active)
18,O=C(NC(=S)Nc1c(Cl)ccc2nsnc12)c1ccco1,19.5%
19,Oc1ccc(N=Cc2c(O)ccc3ccccc23)cc1,21.9%
20,O=C(NC(=S)Nc1cccc2c(O)cccc12)c1cccc(Br)c1,52.7% (active)
21,O=C(Nc1ccc(N2CCOCC2)c2nonc12)C1CCCC1,24%
22,CC(=O)NC1C(=O)N(CCN2CCOCC2)c2ccc(Br)cc21 (stereo not drawn),99% (active)
23,O=C1N=c2ccccc2=C1c1c(O)n(-c2cccc(F)c2)[nH]c1=O,12%
24,Cc1ccc(-c2nn(-c3ccccc3)cc2/C=C2\SC(=S)N(CCCCCC(=O)O)C2=O)o1,74.8% (active)
25,NC(=O)CC(NC(=O)Cc1ccc(Br)cc1)c1ccc(NCCOc2ccccc2)c([N+](=O)[O-])c1 (stereo not drawn),10.7%
26,CC(=O)OCCCNc1cc(SCc2ccco2)c2nonc2c1[N+](=O)[O-],40.6%

row,SMILES,inhibition
1,CN(C)c1cc(N/N=C/c2ccccc2C(F)(F)F)nc(N(C)C)n1,72.9% (active)
2,NN1C(=O)/C(=C\c2ccco2)SC1=S,56% (active)
3,CC(=O)N1C(=S)NC(=O)/C1=C1/C(=O)N(CC(=O)Nc2cccc(C)c2)c2ccccc21,12.6%
4,COC(=O)C1C(O)=C(C(C)=Nc2cccc3ccccc23)C(=O)CC1(C)C (stereo not drawn),-0.8%
5,Oc1ccc(NCc2cccc(OCc3ccccc3)c2)cc1,81.1% (active)
6,CCCCn1c(NC(C)=O)c(C#N)c2nc3ccccc3nc21,15.5%
7,COCCNC(=S)Nc1cccc2cnccc12,-7.2%
8,O=c1[nH]nc(CNc2ccc(O)cc2)c2ccccc12,9.6%
9,Cc1cc(-c2csc(N)n2)c(C)n1Cc1ccco1,21.9%
10,O=C(Nc1cccc2cccc(NC(=O)c3ccco3)c12)c1ccco1,36.3%
11,CCN1C(=O)N(CC)c2cccc3cccc1c23,10.6%
12,CCc1ccccc1NC(=O)Nc1cccn(Cc2ccccc2F)c1=O,2.6%
13,S=C(Nc1ccc2nsnc2c1)N1CCCC1,17.9%
14,Cc1cc(=O)[nH]c(-n2[nH]c(C)cc2=O)n1,78.7% (active)
15,O=C(c1cccc2cccc(O)c12)N1CCCCC1,14.8%
16,CCOc1ccc(NC(=S)Nc2ccc3nsnc3c2)cc1,101% (active)
17,Cc1cccn2cc(-c3ccc(S(=O)(=O)N4CCOCC4)cc3)nc12,-6.1%
18,Cc1n[nH]c(=S)n(NC(=O)/C=C/C(=O)Nn2c(=S)[nH]nc(C)c2=O)c1=O,101% (active)
19,Fc1ccc(-c2ccnc3nc(N4CCOCC4)nn23)cc1,-6.1%
20,COc1cc2c(C#N)c(N3CCN(C)CC3)nc(N)c2c(N)n1,21.5%
21,Cc1cc2c(NC(=O)Nc3ccccc3)cccc2nn1,26.1%
22,CCCN(CC1CC1)c1nc(N)c2c(N)nc(OC)cc2c1C#N,16.9%
23,CCC(C)(C)n1nnnc1CN(Cc1cc2cc(OC)c(OC)cc2[nH]c1=O)C1CCCC1,2.2%
24,COc1ccccc1Oc1c(C)oc2cc(OC(=O)c3ccco3)ccc2c1=O,18.7%
25,Oc1ccc2ccccc2c1C=NCc1ccccc1,38.6%
